{"source": "paper PMC4336329", "about": "(PLoS ONE, 2015)", "note": "Among all 310,000 compounds or so, about 2,200 (0.71%) showed an effect of 50% or more. The effect is printed as a negative number. What follows is part of a selection rich in strong results, with near analogues and random picks from the rest."}
{"target": "human ether-à-go-go-related gene (hERG) potassium channel (human, UniProt Q12809)", "sequence (Q12809 whole entry, looked up)": "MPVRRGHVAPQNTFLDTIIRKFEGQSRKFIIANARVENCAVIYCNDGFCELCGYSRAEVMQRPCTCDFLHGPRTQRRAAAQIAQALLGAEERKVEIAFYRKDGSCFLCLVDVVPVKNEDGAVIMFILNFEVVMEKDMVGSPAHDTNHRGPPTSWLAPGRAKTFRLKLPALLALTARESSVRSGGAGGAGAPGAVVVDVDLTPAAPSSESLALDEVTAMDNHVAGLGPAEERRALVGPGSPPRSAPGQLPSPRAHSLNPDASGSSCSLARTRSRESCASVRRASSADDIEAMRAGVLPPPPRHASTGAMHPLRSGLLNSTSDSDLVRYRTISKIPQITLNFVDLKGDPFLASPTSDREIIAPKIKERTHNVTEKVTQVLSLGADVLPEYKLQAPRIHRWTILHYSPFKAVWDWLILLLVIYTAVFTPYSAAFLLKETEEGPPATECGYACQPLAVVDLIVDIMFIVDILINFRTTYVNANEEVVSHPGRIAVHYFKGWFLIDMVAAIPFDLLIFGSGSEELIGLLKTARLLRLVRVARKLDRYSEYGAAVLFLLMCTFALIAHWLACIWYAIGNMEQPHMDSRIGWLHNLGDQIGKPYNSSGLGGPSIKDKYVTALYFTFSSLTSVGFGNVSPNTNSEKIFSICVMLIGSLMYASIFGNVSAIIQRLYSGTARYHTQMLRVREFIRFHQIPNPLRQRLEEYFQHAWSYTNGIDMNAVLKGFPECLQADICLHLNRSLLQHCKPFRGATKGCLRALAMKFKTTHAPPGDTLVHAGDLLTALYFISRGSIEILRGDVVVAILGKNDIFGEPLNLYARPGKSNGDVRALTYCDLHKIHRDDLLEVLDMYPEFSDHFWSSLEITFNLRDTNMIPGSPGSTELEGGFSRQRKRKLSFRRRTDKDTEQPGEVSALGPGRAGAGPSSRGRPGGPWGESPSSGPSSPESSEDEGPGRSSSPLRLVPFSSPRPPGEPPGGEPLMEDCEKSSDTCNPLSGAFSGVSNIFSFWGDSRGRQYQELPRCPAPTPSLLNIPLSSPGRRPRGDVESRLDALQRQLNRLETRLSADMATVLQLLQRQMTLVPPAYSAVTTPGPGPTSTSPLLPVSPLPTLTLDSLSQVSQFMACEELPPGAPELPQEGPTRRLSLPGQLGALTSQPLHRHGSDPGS", "assay": "primary screen, population patch clamp on CHO cells stably expressing hERG; higher = less effect of the substance", "units": {"hERG current change (%, negative = inhibition) at 1uM": "%"}}
{"smiles": "Cc1ccc(C(=O)OCC(=O)Nc2ccc(S(N)(=O)=O)cc2)c(O)c1", "hERG current change (%, negative = inhibition) at 1uM": 7.79}
{"smiles": "CCN1CCN(CCCOc2ccccc2-c2ccccc2)CC1.O=C(O)C(=O)O", "hERG current change (%, negative = inhibition) at 1uM": -16.6}
{"smiles": "COc1ccc(C(=O)Nc2nnc(-c3cccs3)s2)cc1", "hERG current change (%, negative = inhibition) at 1uM": 18.6}
{"smiles": "COc1ccc(-c2csc(N(CCCN(C)C)C(=O)c3ccccc3C)n2)cc1.Cl", "hERG current change (%, negative = inhibition) at 1uM": -2.13}
{"smiles": "O=C(O)C(=O)O.O=[N+]([O-])c1ccc(S(=O)(=O)N2CCN(Cc3c[nH]c4ccccc34)CC2)cc1", "hERG current change (%, negative = inhibition) at 1uM": -10.1}
{"smiles": "CN(Cc1ccccc1)C(=O)CN1C(=O)NC(C)(c2ccc(Cl)cc2)C1=O", "note": "(stereo not shown)", "hERG current change (%, negative = inhibition) at 1uM": 12.8}
{"smiles": "NC(=O)c1ncn([C@@H]2O[C@H](CO)[C@@H](O)[C@H]2O)n1", "hERG current change (%, negative = inhibition) at 1uM": 25.8}
{"smiles": "O=C(NCCN1CCN(Cc2ccccc2)CC1)c1ccc(CS(=O)(=O)c2ccc(Br)cc2)o1", "hERG current change (%, negative = inhibition) at 1uM": -50.5}
{"smiles": "C=CCn1c(COc2ccc(Cl)cc2)nnc1SCC(=O)c1c(N)n(C)c(=O)n(C)c1=O", "hERG current change (%, negative = inhibition) at 1uM": 10.5}
{"smiles": "CCCn1c(N2CCN(CC(=O)Nc3ccc4c(c3)OCCO4)CC2)nc2ccccc21.Cl", "hERG current change (%, negative = inhibition) at 1uM": -29.2}
{"smiles": "O=C(CN1CCCCC1)Nc1cc(Cl)ccc1Cl", "hERG current change (%, negative = inhibition) at 1uM": -0.089}
{"smiles": "CCCCc1ccc(NC(=O)C(=O)NCCN2CCN(Cc3ccc([N+](=O)[O-])cc3)CC2)cc1", "hERG current change (%, negative = inhibition) at 1uM": -6.8}
{"smiles": "Cc1c(O)ccc2c(CN3CCN(C/C=C/c4ccccc4)CC3)cc(=O)oc12", "hERG current change (%, negative = inhibition) at 1uM": -36.2}
{"smiles": "COCCn1c(=N)c(C(=O)NCCc2ccccc2)cc2c(=O)n3cccc(C)c3nc21", "hERG current change (%, negative = inhibition) at 1uM": -86.1}
{"smiles": "OC(CNCCc1ccc(Cl)cc1)COc1cc(Cl)ccc1Cl", "note": "(stereo not shown)", "hERG current change (%, negative = inhibition) at 1uM": 2.52}
{"smiles": "CCOc1ccc(CN2CCN(CC3=Cc4cccc(OC)c4OC3)CC2CCO)cc1", "note": "(stereo not shown)", "hERG current change (%, negative = inhibition) at 1uM": -71.4}
{"smiles": "CCCCCC(=O)N1CCN(CCN=CC2=C(O)CC(c3ccc(OC)c(OC)c3)CC2=O)CC1", "note": "(stereo not shown)", "hERG current change (%, negative = inhibition) at 1uM": -56.5}
{"smiles": "Cc1ccccc1OCC(O)Cn1c(=N)n(CCN2CCOCC2)c2ccccc21.Cl", "note": "(stereo not shown)", "hERG current change (%, negative = inhibition) at 1uM": -25.3}
{"smiles": "Cc1nnc(SCc2ccc(C(=O)c3ccc(Cl)cc3)o2)n1-c1ccccc1", "hERG current change (%, negative = inhibition) at 1uM": -14.1}
{"smiles": "CCN(CC)CCCNC(=O)CNC(=O)c1nn(-c2ccc(OC)cc2)c(=O)c2ccccc12", "hERG current change (%, negative = inhibition) at 1uM": 17.5}
{"smiles": "O=c1c(Cc2ccc(F)cc2)c(O)ccn1CCCn1ccnc1", "hERG current change (%, negative = inhibition) at 1uM": 20.5}
{"smiles": "C[C@@H]1CN=C2N(CCNC(=O)CCC3CCCCC3)[C@H](Cc3ccc(O)cc3)CN21", "hERG current change (%, negative = inhibition) at 1uM": 7.9}
{"smiles": "CC(C)Oc1cccc(C(=O)C2CCCN(C(=O)c3cncs3)C2)c1", "note": "(stereo not shown)", "hERG current change (%, negative = inhibition) at 1uM": 4.28}
{"smiles": "Fc1ccc(-c2nc3c(-c4ccc(F)cc4)cnn3cc2CCN2CCOCC2)cc1", "hERG current change (%, negative = inhibition) at 1uM": -3.19}
{"smiles": "Brc1cc2c(cc1Br)OCCOCCOCCOCCO2", "hERG current change (%, negative = inhibition) at 1uM": -38.2}
{"smiles": "COC(=O)c1cc(S(=O)(=O)Nc2ccc(C)c(F)c2)c[nH]1", "hERG current change (%, negative = inhibition) at 1uM": -3.6}
{"smiles": "COc1cc(OC)cc(-c2nc(SCC(=O)Nc3ccccc3F)n[nH]2)c1", "hERG current change (%, negative = inhibition) at 1uM": 11.9}
{"smiles": "CCOC(=O)C(C)Sc1nc2c(c(=O)[nH]c(=O)n2C)n1C/C=C(/C)Cl", "note": "(stereo not shown)", "hERG current change (%, negative = inhibition) at 1uM": -62.6}
{"smiles": "O=C(NCc1ccco1)c1ccc2c(=O)n(Cc3ccco3)c(SCC(=O)N3CCCC3)nc2c1", "hERG current change (%, negative = inhibition) at 1uM": -66.9}
{"smiles": "COc1cccc(OCC(O)CN2CCN(c3ccc(Cl)cc3)CC2)c1", "note": "(stereo not shown)", "hERG current change (%, negative = inhibition) at 1uM": -14.1}
{"smiles": "CCN(C(=S)Nc1ccc(OC(F)F)cc1)C1CCCCC1", "hERG current change (%, negative = inhibition) at 1uM": -1.82}
{"smiles": "Cc1nc2cc(NCc3nc4ccccc4n3Cc3ccccc3)ccc2n1C", "hERG current change (%, negative = inhibition) at 1uM": -61.7}
{"smiles": "CCN(CC)c1ccc(NC(=O)C2CCC(CNc3c(N4CCCC4)c(=O)c3=O)CC2)c(C)c1", "note": "(stereo not shown)", "hERG current change (%, negative = inhibition) at 1uM": 13.6}
{"smiles": "O=C(Cc1cccc(NC(=O)C2CCCN(C(=O)C3CCC3)C2)c1)Nc1cccc(C(=O)N2CCCC2)c1", "note": "(stereo not shown)", "hERG current change (%, negative = inhibition) at 1uM": 9.32}
{"smiles": "O=C(O)C(=O)O.O=[N+]([O-])c1cccc(CN2CCN(Cc3ccc(Cl)cc3)CC2)c1", "hERG current change (%, negative = inhibition) at 1uM": -27.2}
{"smiles": "Cc1nc(N2CCN(C(=O)CCC(=O)O)CC2)c2c(C)c(C)sc2n1", "hERG current change (%, negative = inhibition) at 1uM": -4.32}
{"smiles": "CCc1ccc(/C=C(/C#N)C(N)=S)s1", "hERG current change (%, negative = inhibition) at 1uM": 15}
{"smiles": "COc1ccc2c(c1)N1CCN=C1N2C.Cl", "hERG current change (%, negative = inhibition) at 1uM": 5.26}
{"smiles": "Cl.OCCN1CCN(c2nc(NCc3ccco3)c3ccccc3n2)CC1", "hERG current change (%, negative = inhibition) at 1uM": -39.4}
{"smiles": "CN(CC(=O)Nc1ccc(Cl)c(C(F)(F)F)c1)C(=O)c1cn2ccccc2n1", "hERG current change (%, negative = inhibition) at 1uM": 5.27}
{"smiles": "CCOC(=O)C1CCCN(CC(O)COC(c2ccccc2)c2ccccc2)C1", "note": "(stereo not shown)", "hERG current change (%, negative = inhibition) at 1uM": -78.8}
{"smiles": "CC(C)(C)C(=O)Nc1ccc2oc(-c3cc(F)c(F)cc3Cl)nc2c1", "hERG current change (%, negative = inhibition) at 1uM": 15.8}
{"smiles": "OCC1(Cc2ccccc2C(F)(F)F)CCN(Cc2ccccc2)CC1", "hERG current change (%, negative = inhibition) at 1uM": 3.01}
{"smiles": "C=CCN(CC=C)C(=O)C1CCN(S(=O)(=O)c2ccc(-n3cnnn3)cc2)CC1", "hERG current change (%, negative = inhibition) at 1uM": -13.1}
{"smiles": "COc1ccc2[nH]c(C)c(CCN(Cc3cccs3)C(=S)Nc3ccccc3)c2c1", "hERG current change (%, negative = inhibition) at 1uM": 6.37}
{"smiles": "O=C(CN1CCN(C(C(=O)Nc2ccc(F)cc2)c2ccccc2)CC1)NC1CC1", "note": "(stereo not shown)", "hERG current change (%, negative = inhibition) at 1uM": -2.24}
{"smiles": "CCCCN(CC)CCNC(=O)c1cc2c(=O)[nH]c3ccccc3c2n1C", "hERG current change (%, negative = inhibition) at 1uM": 11.5}
{"smiles": "COc1cccc(C(=O)CN(C(=O)c2ccc(Cl)cc2Cl)N2C(=O)c3ccccc3C2=O)c1", "hERG current change (%, negative = inhibition) at 1uM": 8.71}
{"smiles": "CCOCCCn1c(=NC(=O)c2ccc(OC)c(OC)c2)c(C#N)cc2c(=O)n3cccc(C)c3nc21", "hERG current change (%, negative = inhibition) at 1uM": -11}
{"smiles": "CCOC(=O)c1nc2cc3n(c(CC(C)C)c-2c1C)CC(C)=C3C.Cl", "hERG current change (%, negative = inhibition) at 1uM": -54.2}
{"smiles": "Cc1sc(NC(=O)c2ccccc2F)c(CN2CCCCC2)c1C", "hERG current change (%, negative = inhibition) at 1uM": 9.65}
{"smiles": "COc1ccc(CCNC(=O)c2cc3c(=O)n4ccccc4nc3n(CCCN3CCOCC3)c2=N)cc1", "hERG current change (%, negative = inhibition) at 1uM": -88.9}
{"smiles": "COc1ccc(C(=O)C2CCCN(Cc3cn[nH]c3-c3ccccc3)C2)cc1OC", "note": "(stereo not shown)", "hERG current change (%, negative = inhibition) at 1uM": -75.4}
{"smiles": "O=c1oc2cc(Oc3ccc(C(F)(F)F)cc3[N+](=O)[O-])ccc2c2c1CCCC2", "hERG current change (%, negative = inhibition) at 1uM": 7.24}
{"smiles": "O=C(OCC(=O)N1CCCC1=O)c1ccc(F)c(S(=O)(=O)N2CCOCC2)c1", "hERG current change (%, negative = inhibition) at 1uM": -4.67}
